Measurements reported in PubChem BioAssay (EPA / NIEHS).
Inconclusive results are not listed. More than one record can exist for a structure, and the calls need not agree. Calls of active or inactive are those of the source. The calls were made as follows, unless noted: active = hit-call score of the fitted dose curve at least 0.9, where 1 is the maximum; inconclusive = response in the unintended direction; inactive = score below 0.9.

Columns and labels:
[1] = ATG_TGFb_CIS: Attagene CIS-FACTORIAL HepG2 Assay for human Transforming Growth Factor (TGF) (AID 2282967; active = hit-call score of the fitted dose curve at least 0.9, where 1 is the maximum; inactive = score below 0.9); conditions: HepG2 Attagene CIS TGFb reporter, mRNA transcription; actives raise or lower the signal
Method in brief: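 Cells were dosed for 24 hours, after which total RNA was reverse-transcribed and reporter sequences amplified, labeled and sized by capillary electrophoresis. Activity was fitted in both directions against DMSO.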

[2] = ATG_VDRE_CIS: Attagene CIS-FACTORIAL HepG2 Assay for human Vitamin D Receptor Element (VDRE) (AID 2282968; active = hit-call score of the fitted dose curve at least 0.9, where 1 is the maximum; inactive = score below 0.9); conditions: HepG2 VDRE cis-reporter transcription, actives raise or lower the signal
Method in brief: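 In transiently transfected HepG2 liver cells, gain or loss of reporter mRNA after 24 h exposure is scored relative to DMSO, using fluorescence detection by capillary electrophoresis of RT-PCR products.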

[3] = biological target: X-box-binding protein 1 (Homo sapiens) (UniProt P17861); assay: ATG_Xbp1_CIS: Attagene CIS-FACTORIAL HepG2 Assay for human X-box Binding Protein 1 (XBP1) (AID 2282972; active = hit-call score of the fitted dose curve at least 0.9, where 1 is the maximum; inactive = score below 0.9); conditions: HepG2 XBP1 cis-element reporter, Attagene multiplex; actives raise or lower the signal
X-box-binding protein 1 (Homo sapiens), sequence (P17861 whole entry, looked up): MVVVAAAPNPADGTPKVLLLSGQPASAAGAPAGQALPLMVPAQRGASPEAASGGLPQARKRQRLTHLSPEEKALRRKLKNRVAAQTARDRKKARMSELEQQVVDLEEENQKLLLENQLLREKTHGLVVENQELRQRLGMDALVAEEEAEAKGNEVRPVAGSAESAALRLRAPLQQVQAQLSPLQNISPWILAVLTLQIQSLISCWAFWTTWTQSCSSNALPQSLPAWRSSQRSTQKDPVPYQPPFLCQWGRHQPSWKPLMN
Method in brief: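 HepG2, transient MRTU transfection (cis-promoter driven), 24 h compound exposure. Total RNA → oligo(dT) RT → PCR → 6-FAM labeling → HpaI cut → CE. Bidirectional fit vs DMSO.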

[4] = ATG_M_19_TRANS: Attagene TRANS-FACTORIAL HepG2 Assay for M19 Transcription Factor (Internal Marker) (AID 2282974); conditions: HepG2 Attagene TRANS-FACTORIAL M19 internal marker reporter
Method in brief: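 Cells: human HepG2, transiently transfected with multiplexed reporter transcription units. Exposure: 24 h. Detection: RT-PCR of reporter mRNA with capillary electrophoresis. Analysis: gain-of-signal vs DMSO.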

[5] = biological target: Glucocorticoid receptor (Homo sapiens) (UniProt P04150); assay: ATG_GR_TRANS: Attagene TRANS-FACTORIAL HepG2 Assay for human Glucocorticoid Receptor (GR) (AID 2282978); conditions: HepG2 Attagene TRANS GR reporter, mRNA transcription;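 also: activators score as hits since higher reporter transcript over DMSO is fitted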
Glucocorticoid receptor (Homo sapiens), sequence (P04150 whole entry, looked up, the tested form may be a part): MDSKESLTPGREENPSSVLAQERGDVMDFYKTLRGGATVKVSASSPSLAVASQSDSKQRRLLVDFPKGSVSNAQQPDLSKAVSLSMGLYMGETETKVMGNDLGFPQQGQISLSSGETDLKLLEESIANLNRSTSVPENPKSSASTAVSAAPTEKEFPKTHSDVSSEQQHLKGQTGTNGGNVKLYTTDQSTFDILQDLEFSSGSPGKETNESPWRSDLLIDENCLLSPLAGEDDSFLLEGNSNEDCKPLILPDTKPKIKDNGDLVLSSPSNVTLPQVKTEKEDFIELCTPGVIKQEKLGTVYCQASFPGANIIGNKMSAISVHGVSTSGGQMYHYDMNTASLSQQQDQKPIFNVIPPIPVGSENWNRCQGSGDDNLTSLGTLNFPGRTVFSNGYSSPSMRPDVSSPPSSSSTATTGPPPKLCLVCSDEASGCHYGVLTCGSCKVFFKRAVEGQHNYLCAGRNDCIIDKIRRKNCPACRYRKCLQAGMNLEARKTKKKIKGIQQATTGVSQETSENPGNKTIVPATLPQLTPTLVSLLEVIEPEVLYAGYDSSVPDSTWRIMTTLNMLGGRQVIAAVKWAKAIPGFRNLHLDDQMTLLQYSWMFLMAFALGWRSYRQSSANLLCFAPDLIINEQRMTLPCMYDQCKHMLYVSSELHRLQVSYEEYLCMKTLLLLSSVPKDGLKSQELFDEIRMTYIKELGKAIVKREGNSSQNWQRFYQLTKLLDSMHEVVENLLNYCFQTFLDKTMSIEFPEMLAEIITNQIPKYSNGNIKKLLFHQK
Method in brief: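 In this trans-factorial format, exogenous NR-GAL4 chimeric proteins in transfected HepG2 cells regulate GAL4-UAS reporter transcription. After 24 h treatment, reporter mRNA induction relative to DMSO is read by RT-PCR and capillary electrophoresis.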

[6] = biological target: Estrogen receptor (Homo sapiens) (UniProt P03372); assay: ATG_ERa_TRANS: Attagene TRANS-FACTORIAL HepG2 Assay for human Estrogen Receptor alpha (ERa) (AID 2282970); conditions: HepG2 Attagene TRANS ERa GAL4 reporter, mRNA
Estrogen receptor (Homo sapiens), sequence (P03372 whole entry, looked up, the tested form may be a part): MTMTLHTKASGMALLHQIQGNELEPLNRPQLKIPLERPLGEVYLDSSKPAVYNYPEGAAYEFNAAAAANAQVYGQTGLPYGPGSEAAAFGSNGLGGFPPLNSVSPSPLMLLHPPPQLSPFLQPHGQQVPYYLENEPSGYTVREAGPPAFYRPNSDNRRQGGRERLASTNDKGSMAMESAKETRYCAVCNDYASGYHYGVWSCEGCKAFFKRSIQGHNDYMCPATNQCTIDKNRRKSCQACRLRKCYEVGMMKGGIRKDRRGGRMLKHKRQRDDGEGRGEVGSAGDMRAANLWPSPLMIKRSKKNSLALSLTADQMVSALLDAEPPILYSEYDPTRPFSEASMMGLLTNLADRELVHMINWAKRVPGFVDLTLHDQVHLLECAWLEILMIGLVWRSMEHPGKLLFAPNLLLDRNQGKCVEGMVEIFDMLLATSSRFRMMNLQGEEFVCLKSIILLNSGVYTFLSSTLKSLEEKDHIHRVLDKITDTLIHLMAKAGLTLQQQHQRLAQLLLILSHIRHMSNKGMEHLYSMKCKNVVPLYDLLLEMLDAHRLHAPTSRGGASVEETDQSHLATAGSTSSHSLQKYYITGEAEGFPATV
Method in brief: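 HepG2 cells transiently transfected with multiplexed GAL4-UAS reporter units; ERa activity read via exogenous chimeric NR-Gal4 protein. After 24 hour compound exposure, reporter mRNA measured by RT-PCR with 6-FAM labelling and capillary electrophoresis; gain-of-signal fitted relative to DMSO.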

[7] = biological target: Estrogen-related receptor gamma (Homo sapiens) (UniProt P62508); assay: ATG_ERRg_TRANS: Attagene TRANS-FACTORIAL HepG2 Assay for human Estrogen-Related Receptor gamma (ERRg) (AID 2282977); conditions: HepG2 Attagene TRANS reporter, ERRg transactivation;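 also: hits increase reporter signal over DMSO so potencies reflect activators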
Estrogen-related receptor gamma (Homo sapiens), sequence (P62508 whole entry, looked up, the tested form may be a part): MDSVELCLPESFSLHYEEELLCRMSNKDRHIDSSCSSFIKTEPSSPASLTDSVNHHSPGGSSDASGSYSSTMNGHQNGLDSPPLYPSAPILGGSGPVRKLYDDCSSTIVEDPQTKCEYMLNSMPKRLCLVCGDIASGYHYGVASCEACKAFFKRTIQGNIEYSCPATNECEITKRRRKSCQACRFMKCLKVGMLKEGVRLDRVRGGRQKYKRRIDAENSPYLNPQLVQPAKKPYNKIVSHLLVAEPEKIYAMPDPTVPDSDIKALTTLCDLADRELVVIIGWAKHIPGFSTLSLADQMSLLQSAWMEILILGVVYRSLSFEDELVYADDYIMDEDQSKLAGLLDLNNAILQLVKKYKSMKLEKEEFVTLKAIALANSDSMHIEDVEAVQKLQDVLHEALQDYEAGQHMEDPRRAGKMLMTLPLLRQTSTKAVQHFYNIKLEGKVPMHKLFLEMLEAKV
Method in brief: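 Transient HepG2 transfectants, 24 h compound exposure, GAL4-UAS reporter mRNA by RT-PCR/6-FAM labelling/capillary electrophoresis; positive direction vs DMSO.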

[8] = ATG_GAL4_TRANS: Attagene TRANS-FACTORIAL HepG2 Assay for GAL4 (Internal Marker) (AID 2282976); conditions: HepG2 Attagene TRANS GAL4 internal marker reporter
Method in brief: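 HepG2 cells transiently transfected with multiplexed GAL4-UAS reporter constructs were dosed for 24 h. Reporter mRNA was measured by RT-PCR, 6-FAM primer extension, HpaI digestion and capillary electrophoresis, and gain of signal was fitted relative to DMSO.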

[9] = biological target: Steroid hormone receptor ERR1 (Homo sapiens) (UniProt P11474); assay: ATG_ERRa_TRANS: Attagene TRANS-FACTORIAL HepG2 Assay for human Estrogen-Related Receptor alpha (ERRa) (AID 2282971); conditions: HepG2 Attagene TRANS reporter, ERRa transactivation
Steroid hormone receptor ERR1 (Homo sapiens), sequence (P11474 whole entry, looked up, the tested form may be a part): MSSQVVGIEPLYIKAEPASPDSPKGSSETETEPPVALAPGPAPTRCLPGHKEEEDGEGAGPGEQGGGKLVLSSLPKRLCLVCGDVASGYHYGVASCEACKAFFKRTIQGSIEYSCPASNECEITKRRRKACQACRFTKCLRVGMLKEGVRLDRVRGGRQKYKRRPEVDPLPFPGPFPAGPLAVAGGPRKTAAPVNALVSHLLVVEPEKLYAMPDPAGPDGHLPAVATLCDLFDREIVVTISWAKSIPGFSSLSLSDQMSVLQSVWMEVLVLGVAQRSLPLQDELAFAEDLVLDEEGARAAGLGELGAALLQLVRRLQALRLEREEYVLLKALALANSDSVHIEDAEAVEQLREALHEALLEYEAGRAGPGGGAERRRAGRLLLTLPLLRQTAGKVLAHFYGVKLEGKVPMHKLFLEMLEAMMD
Method in brief: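 HepG2 cells transiently transfected with multiplexed GAL4-UAS reporter units reading chimeric ERRa-Gal4 activity; 24 h compound exposure. Reporter mRNA measured by RT-PCR, 6-FAM labelling, HpaI digest and capillary electrophoresis; gain of signal fitted versus DMSO baseline.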

[10] = biological target: Nuclear receptor subfamily 1 group I member 3 (Homo sapiens) (UniProt Q14994); assay: ATG_CAR_TRANS: Attagene TRANS-FACTORIAL HepG2 Assay for human Constitutive Androstane Receptor (CAR) (AID 2282969); conditions: HepG2 Attagene TRANS-FACTORIAL CAR reporter;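 also: activators raise reporter mRNA above DMSO so AC50 marks induction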
Nuclear receptor subfamily 1 group I member 3 (Homo sapiens), sequence (Q14994 whole entry, looked up, the tested form may be a part): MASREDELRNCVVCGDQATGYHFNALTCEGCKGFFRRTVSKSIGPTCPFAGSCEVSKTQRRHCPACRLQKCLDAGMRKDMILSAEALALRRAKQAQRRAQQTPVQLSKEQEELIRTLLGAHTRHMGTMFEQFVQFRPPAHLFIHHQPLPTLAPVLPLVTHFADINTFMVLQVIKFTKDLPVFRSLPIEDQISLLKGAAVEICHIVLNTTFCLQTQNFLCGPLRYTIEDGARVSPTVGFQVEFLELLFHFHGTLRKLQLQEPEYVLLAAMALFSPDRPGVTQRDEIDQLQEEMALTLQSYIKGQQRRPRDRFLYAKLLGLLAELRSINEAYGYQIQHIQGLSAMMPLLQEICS
Method in brief: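 Readout is reporter mRNA induction, quantified by fluorescent primer extension and capillary electrophoresis after RT-PCR. Cells were HepG2 transiently carrying chimeric NR-Gal4 constructs with GAL4-UAS reporters, treated for 24 h; activity scored upward from DMSO.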

Measured: AC50

CC(O)COc1ccccc1 (stereo unspecified)
inactive: [1] | [2] | [3] | [4] | [5]

Oc1c(Cl)cc(Cl)cc1Sc1cc(Cl)cc(Cl)c1O
inactive: [1] | [6] | [7] | [5]
active: [2] 3.4 µM | [3] 1.45 µM

c1ccc2c(c1)CCC2
inactive: [1] | [2] | [3] | [4] | [8] | [5]

NNC(=O)CCCCC(=O)NN
inactive: [1] | [2] | [9] | [3] | [4] | [8]

O=C(NCc1ncc(C(F)(F)F)cc1Cl)c1c(Cl)cccc1Cl
inactive: [1] | [2] | [6] | [3] | [5]

CCCCCCCC(OC)OC
inactive: [1] | [2] | [6] | [3] | [5]

O=C1c2ccccc2C(=O)c2c(O)c(O)cc(O)c21
active: [6] 4.9 µM
not listed: [2]
inactive: all other assays above

OCC1CCC(CO)CC1 (stereo unspecified)
inactive: [1] | [2] | [6] | [3] | [5]

Brc1ccc(Oc2ccc(Br)cc2Br)cc1
inactive: [1] | [2] | [9] | [3] | [4]

CC(C)(O)C(=O)c1ccccc1
not listed: [2] | [8]
inactive: all other assays above

CC(C)(C)C1CCCCC1O (stereo unspecified)
not listed: [2] | [7] | [9]
inactive: all other assays above

O=C(c1ccccc1)c1ccccc1
inactive: [1] | [2] | [3] | [4] | [8]

CCCCCCCCCCCCCC[n+]1ccccc1
active: [7] 189 µM
inactive: [1] | [2] | [9] | [3] | [4]

NC(C(F)(F)F)C(F)(F)F
inactive: [1] | [2] | [9] | [3]

O=S(=O)(c1ccc(OCc2ccccc2)cc1)c1ccccc1O
active: [2] 8.61 µM | [3] 31 µM
inactive: [1] | [6] | [5]

COC(=O)C(F)(F)C(F)(F)C(F)(F)C(F)(F)C(F)(F)F
inactive: [1] | [2] | [9] | [3] | [4]

FC(OC(F)(F)C(F)(F)C(F)(F)F)C(F)(F)F (stereo unspecified)
not listed: [2] | [5]
inactive: all other assays above

CCCCCCCCCCCCCCC
inactive: [1] | [2] | [3] | [4] | [8]

C[C@]12CC[C@@H]3c4ccc(O)cc4CC[C@H]3[C@@H]1CC[C@@H]2OC(=O)CCC1CCCC1
inactive: [1] | [2] | [3] | [5]
active: [6] 0.0823 µM

FC(F)(F)C(F)(F)C(F)(F)Br
not listed: [2] | [7] | [9]
inactive: all other assays above

C=CC(=C)CC/C=C(\C)CCC=C(C)C
not listed: [2] | [5]
inactive: all other assays above

O=S(=O)(O)c1ccccc1
inactive: [1] | [2] | [3] | [8] | [7] | [5]

O=C(O)c1cccc(C(=O)O)n1
not listed: [2] | [4]
inactive: all other assays above

Cc1ccc(S(=O)(=O)O)cc1
inactive: [1] | [2] | [3] | [8]

NS(=O)(=O)O
inactive: [1] | [2] | [3] | [4] | [8]

Cc1ccccc1C(OCCN(C)C)c1ccccc1 (stereo unspecified)
active: [3] 124 µM
inactive: [1] | [10] | [6] | [9] | [3] | [8]

CC=O
inactive: [1] | [2] | [3] | [4] | [8] | [5]

FC(F)(F)C1(F)C(F)(F)C(F)(F)C(F)(F)C(F)(C(F)(F)F)C1(F)F (stereo unspecified)
inactive: [1] | [6] | [9] | [3] | [8]

COC(O)c1ccccc1 (stereo unspecified)
active: [6] 56.7 µM
not listed: [2] | [4] | [10]
inactive: all other assays above

CC(C)c1c(C(=O)Nc2ccccc2)c(-c2ccccc2)c(-c2ccc(F)cc2)n1CC[C@@H](O)C[C@@H](O)CC(=O)O
inactive: [1] | [3] | [4] | [8]

O=C(O)C(=O)O
inactive: [1] | [10] | [3] | [4] | [8] | [5]

CS(=O)(=O)c1ccc([C@@H](CC2CCCC2)C(=O)Nc2cnccn2)cc1Cl
active: [3] 70.7 µM
inactive: [1] | [7] | [5]

CCCCCCCCCCCC(=O)O
active: [3] 87 µM
inactive: [1] | [3] | [4] | [8]

CCC1CO1 (stereo unspecified)
inactive: [1] | [3] | [8] | [5]
